Measurements from PubChem BioAssay AID1159580 (chemical genetic matrix, 2015).
In all, about 5,500 compounds went through this assay and about 2,000 (36%) were called active. Roughly 18% stayed inconclusive and do not appear here. Cut-off read from the data, not from the text of the source: active = normalized growth mostly below about 0.91 (no sharp cut-off); inconclusive = no clear call, values can overlap the other calls; inactive = mostly above about 0.92. This is one part of the list.

Assay: chemical genetic growth profiling, strain panel (AID 1159580);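 note: tested at 20 µM; growth read once vehicle control cultures reached saturation at 30 °C; 1 = growth at the plate median or of vehicle wells; lower values mean less growth of the strain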
Conditions: S. cerevisiae deletion strains, growth OD
[1] = locus YDL101C, strain DUN1, active compounds read low
[2] = locus YHR030C, strain SLT2, active compounds read low

Measured: normalized growth

C(=NC(N=Cc1ccccc1)c1ccccc1)c1ccccc1 (centres undefined)
inactive: locus YAR019C, strain CDC15, active compounds read low 0.983 | locus YBL105C, strain PKC1, active compounds read low 0.991 | locus YBR135W, strain CKS1, active compounds read low 0.986 | locus YBR136W, strain MEC1, active compounds read low 0.977 | locus YBR160W, strain CDC28, active compounds read low 0.989 | locus YDL017W, strain CDC7, active compounds read low 0.99 | locus YDL028C, strain MPS1, active compounds read low 0.984 | [1] 0.994 | locus YDL108W, strain KIN28, active compounds read low 0.976 | locus YDL132W, strain cdc53, active compounds read low 0.992 | locus YDL214C, strain PRR2, active compounds read low 0.956 | locus YDR052C, strain DBF4, active compounds read low 0.989 | locus YDR054C, strain cdc34, active compounds read low 0.991 | locus YDR226W, strain ADK1, active compounds read low 0.992 | locus YDR477W, strain SNF1, active compounds read low 0.963 | locus YER123W, strain YCK3, active compounds read low 0.937 | locus YER133W, strain GLC7, active compounds read low 0.971 | locus YFL009W, strain cdc4, active compounds read low 0.992 | locus YFL029C, strain CAK1, active compounds read low 0.981 | locus YFR003C, strain YPI1, active compounds read low 0.989 | locus YFR019W, strain FAB1, active compounds read low 0.962 | locus YFR028C, strain CDC14, active compounds read low 0.995 | locus YGR040W, strain KSS1, active compounds read low 0.958 | locus YGR052W, strain FMP48, active compounds read low 1.03 | locus YGR092W, strain DBF2, active compounds read low 0.974 | [2] 0.919 | locus YHR079C, strain IRE1, active compounds read low 0.934 | locus YHR082C, strain KSP1, active compounds read low 0.986 | locus YHR205W, strain SCH9, active compounds read low 0.894 | locus YIL147C, strain SLN1, active compounds read low 0.984 | locus YJL095W, strain BCK1, active compounds read low 0.918 | locus YJL128C, strain PBS2, active compounds read low 0.961 | locus YJL157C, strain FAR1, active compounds read low 0.977 | locus YJR016C, strain ILV3, active compounds read low 0.997 | locus YJR066W, strain TOR1 (second series), active compounds read low 0.937 | locus YJR066W, strain TOR1, active compounds read low 0.973 | locus YKL048C, strain ELM1, active compounds read low 0.957 | locus YKL067W, strain YNK1, active compounds read low 0.956 | locus YKL101W, strain HSL1, active compounds read low 0.941 | locus YKL193C, strain SDS22, active compounds read low 0.995 | locus YKL203C, strain TOR2, active compounds read low 1.02 | locus YLR133W, strain CKI1, active compounds read low 0.958 | locus YLR403W, strain SFP1, active compounds read low 0.945 | locus YML070W, strain DAK1, active compounds read low 0.947 | locus YMR001C, strain CDC5, active compounds read low 0.995 | locus YMR205C, strain PFK2 (second series), active compounds read low 0.953 | locus YMR277W, strain FCP1, active compounds read low 0.998 | locus YNL006W, strain LST8, active compounds read low 0.994 | locus YNL020C, strain ARK1, active compounds read low 0.966 | locus YNL161W, strain CBK1, active compounds read low 0.992 | locus YNL183C, strain NPR1, active compounds read low 0.946 | locus YNL207W, strain RIO2, active compounds read low 0.983 | locus YNL222W, strain SSU72, active compounds read low 0.99 | locus YNL307C, strain MCK1 (second series), active compounds read low 0.964 | locus YOL078W, strain AVO1, active compounds read low 0.992 | locus YOL136C, strain PFK27, active compounds read low 0.968 | locus YOR061W, strain CKA2, active compounds read low 0.942 | locus YOR119C, strain RIO1, active compounds read low 0.972 | locus YOR231W, strain MKK1, active compounds read low 0.911 | locus YOR329C, strain SCD5, active compounds read low 0.989 | locus YPL031C, strain PHO85, active compounds read low 0.962 | locus YPL153C, strain RAD53, active compounds read low 0.955 | locus YPL204W, strain HRR25, active compounds read low 0.976 | locus YPL209C, strain IPL1, active compounds read low 0.99 | locus YPL256C, strain CLN2, active compounds read low 0.913 | locus YPR025C, strain CCL1, active compounds read low 0.991 | locus YPR106W, strain ISR1, active compounds read low 0.99 | locus YPR111W, strain DBF20, active compounds read low 0.985 | strain NNK1, active compounds read low 0.981 | strain TSCII, active compounds read low 0.991
active: locus YLR113W, strain HOG1, active compounds read low 0.856

O=C(NC(c1ccccc1)C(N=Cc1ccccc1)c1ccccc1)c1ccccc1 (centres undefined)
inactive: locus YAL013W, strain DEP1, active compounds read low 1 | locus YBR229C, strain ROT2, active compounds read low 1.02 | locus YCL061C, strain MRC1, active compounds read low 1.02 | [1] 1 | locus YDR150W, strain NUM1, active compounds read low 0.959 | locus YEL061C, strain CIN8, active compounds read low 1.03 | locus YGR078C, strain PAC10, active compounds read low 1.01 | locus YGR229C, strain SMI1, active compounds read low 1.02 | [2] 1.05 | locus YHR087W, strain rtc3, active compounds read low 1 | locus YJL187C, strain SWE1, active compounds read low 1.02 | locus YJR043C, strain POL32, active compounds read low 1.02 | locus YJR075W, strain HOC1, active compounds read low 1.01 | locus YLR039C, strain RIC1, active compounds read low 1.04 | locus YLR058C, strain SHM2 (second series), active compounds read low 1.03 | locus YLR085C, strain ARP6, active compounds read low 1.03 | locus YLR262C, strain YPT6, active compounds read low 1.1 | locus YML094W, strain GIM5, active compounds read low 1.01 | locus YMR219W, strain ESC1, active compounds read low 1.01 | locus YMR263W, strain SAP30, active compounds read low 0.978 | locus YMR307W, strain GAS1, active compounds read low 0.999 | locus YNL153C, strain GIM3, active compounds read low 0.998 | locus YNL298W, strain CLA4 (second series), active compounds read low 1.05 | locus YNL322C, strain KRE1, active compounds read low 1 | locus YNR030W, strain Alg12, active compounds read low 1.02 | locus YPL055C, strain LGE1, active compounds read low 0.917 | locus YPL241C, strain CIN2, active compounds read low 1.01 | locus YPR135W, strain CTF4, active compounds read low 1.01
